# Reference: publication PMC5540273 (PLoS ONE, 2017)
# Tests used:
# Conditions in all cases: concentration: 1 μM, replicates: in singlicate; n = 1
# JNK3 = test system: T1, JNK3
# T1 construct: gene MAPK10
# KIT-autoinhibited = test system: KIT-autoinhibited
# KIT = test system: KIT
# LATS1 = test system: LATS1
# LATS2 = test system: LATS2
# LCK = test system: LCK
# LIMK1 = test system: LIMK1
# LIMK2 = test system: LIMK2
# LKB1 = test system: T2, LKB1
# T2 construct: gene STK11
# LOK = test system: T3, LOK
# T3 construct: gene STK10
# LRRK2 = test system: LRRK2
# LTK = test system: LTK
# LYN = test system: LYN
# LZK = test system: T4, LZK
# T4 construct: gene MAP3K13
# MAK = test system: MAK
# MAP3K15 = test system: MAP3K15
# MAP3K1 = test system: MAP3K1
# MAP3K2 = test system: MAP3K2
# MAP3K3 = test system: MAP3K3
# MAP3K4 = test system: MAP3K4
# 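Note: KINOMEscan kinase panel screen.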
Structure (SMILES),%Inh (JNK3),%Inh (KIT-autoinhibited),%Inh (KIT),%Inh (LATS1),%Inh (LATS2),%Inh (LCK),%Inh (LIMK1),%Inh (LIMK2),%Inh (LKB1),%Inh (LOK),%Inh (LRRK2),%Inh (LTK),%Inh (LYN),%Inh (LZK),%Inh (MAK),%Inh (MAP3K15),%Inh (MAP3K1),%Inh (MAP3K2),%Inh (MAP3K3),%Inh (MAP3K4)
COC(=O)C(Cc1ccccc1)NC(=O)NC1CCN(c2ccnc(Nc3ccc(F)cc3)n2)C1 (centres unmarked) [GSK1379714],0%,9%,11%,0%,15%,21%,0%,9%,21%,3%,0%,0%,22%,23%,35%,0%,0%,0%,0%,0%
COc1cccc(C2=C(Nc3cc(Cl)c(O)c(Cl)c3)C(=O)NC2=O)c1 [SB-390767],15%,0%,0%,1%,0%,0%,31%,0%,0%,0%,55%,96.8%,0%,0%,4%,0%,12%,0%,0%,7%
CNc1nc(-c2ccc3c(N)n[nH]c3c2)cc(N2C[C@@H](C(=O)NC3CCCCC3)OC[C@H]2C)n1 [GSK2375584],0%,7%,20%,0%,15%,19%,8%,24%,0%,0%,0%,0%,0%,35%,0%,0%,0%,0%,0%,0%
NS(=O)(=O)c1cccc(N/C=C2\C(=O)Nc3ccc(S(=O)(=O)Cc4c(Cl)cccc4Cl)cc32)c1 [GSK398099],7%,0%,15%,41%,22%,13%,7%,28%,0%,0%,0%,0%,0%,0%,28%,0%,15%,0%,0%,0%
COc1ccc(Nc2nccc(-c3ccc(NC(=O)c4cc5cc(F)ccc5[nH]4)cc3)n2)cc1 [GSK1229496],3%,0%,11%,0%,1%,0%,38%,7%,15%,0%,0%,0%,0%,21%,22%,0%,0%,5%,0%,0%
O=c1cc(N2CCOCC2)nc2n(Cc3ccccc3F)ccn12 [GSK2297428],0%,0%,7%,0%,0%,28%,0%,1%,5%,0%,0%,21%,0%,0%,8%,0%,2%,0%,0%,0%
CN1c2ccc(-c3ccc(C(N)=O)cc3)cc2-c2[nH]ncc2S1(=O)=O,0%,20%,0%,9%,0%,5%,0%,0%,10%,5%,0%,0%,0%,0%,0%,0%,0%,21%,12%,0%
O=C(Nc1n[nH]c2cc(-c3ccsc3)ccc12)C1CC1 [SB-732932],30%,0%,56%,2%,15%,0%,0%,0%,0%,3%,0%,0%,4%,52%,41%,45%,23%,17%,5%,5%
COc1ccc2cc(-c3nc(-c4ccccc4C(C)C)[nH]c3-c3ccncc3)ccc2c1 [SB-660566],44%,0%,0%,0%,0%,11%,8%,0%,0%,61%,13%,3%,20%,0%,0%,17%,20%,28%,0%,16%
Cc1nccc(-c2c(-c3ccc(F)cc3)ncn2CCCN2CCOCC2)n1.Cl [SB-282975],43%,9%,0%,0%,0%,27%,11%,10%,0%,9%,0%,30%,9%,0%,25%,28%,20%,17%,19%,22%
